# Laboratory results as given in PubChem BioAssay.
# Unmarked numbers belong to inactive results. Activity calls are given as the source filed them.
# Experiment: change in splice reporter luminescence, either direction, cell-based, HEK293, spliceosome inhibition project, primary screen (AID 1101);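 also: HEK293 cells carrying a splicing-competent luciferase reporter gene; test concentration not given here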
# Details: HEK293 splicing luciferase reporter, 24 h, higher = more signal, called active from +8 up or from −8 down
row,Compound,z-score
1,CC1CC/C=C\[C@H]2OC34C=CCN(CCN5CCOCC5)C(=O)[C@H]3N(CCCO)C(=O)[C@@H]4C2C(=O)O1 (stereo not given in full),0.316
2,COC(=O)C[C@H]1O[C@@]2(C[C@@H]1[Si](C)(C)C)C(=O)N(C)c1ccccc12,-0.662
3,O=C1C2C=CC(C(O)c3cccs3)N(Nc3ccc([N+](=O)[O-])cc3)C2C(=O)N1c1ccccc1 (stereo not given),1.15
4,Cc1ccc(S[C@]2(C(=O)NCc3ccccc3)CC(=O)N(Cc3ccccc3C(F)(F)F)[C@@H]2c2ccc(CO)cc2)cc1,-0.284
5,O=C1[C@H]2C=C(I)[C@H](C[C@@H]2c2ccccc2)[C@@]12CO2,0.523
6,C=CC[C@@]12N=C(c3ccc(OCCCO)cc3)O[C@@H]1c1ccccc1N(CCC)C2=O,-0.457
7,C=CCC(OC(C)=O)[C@@H]1[C@@H](N(Cc2cccc3ccccc23)C(=O)c2ccc(-c3ccccc3)cc2)c2cc(OCCCO)ccc2N1C(=O)Cc1ccc2ccccc2c1 (stereo not given in full),-1.08
8,CCOC(=O)C1=CC[C@@H](c2ccccc2)N(S(=O)(=O)c2ccc(C)cc2)[C@H]1c1ccccc1I,-0.0553
9,O=C1O[C@H](c2ccccc2)[C@H](c2ccccc2)N2[C@H]1[C@@H](C(=O)O)[C@]1(C(=O)Nc3ccc(C#CCCO)cc31)[C@H]2c1ccc(OCCO)cc1,-0.155
10,COc1ccc(C(O)C2C=CC3C(=O)NC(=O)C3N2Nc2ccc(Cl)cc2Cl)c2ccccc12 (stereo not given),-0.744
11,COCCCNC(=O)[C@@]1(CCC(=O)OC(C)(C)C)COC(c2ccc(OCCCO)cc2)=N1,-1.09
12,NC(=O)N1C(=O)C2C(C1=O)C1C=C(CCCO)C2C(C2CC2)N1Cc1sc2ccccc2c1Cl (stereo not given),1.01
13,C=CCOC(=O)[C@@H]1[C@H]2C(=O)O[C@H](c3ccccc3)[C@H](c3ccccc3)N2[C@H](c2ccc(OCCOC(=O)[C@H]3C[C@H]4C(=O)N[C@@H](CCCCN(C)C)C(=O)N4[C@H]3c3ccc(O)cc3)cc2)[C@@]12C(=O)Nc1ccc(I)cc12,0.676
14,CCCC=C(CCC)[C@@H](NC(=O)c1ccc(C(F)(F)F)cc1)c1ccc(C(F)(F)F)cc1,-3.17
15,COc1cc(C(O)C2C=CC3C(=O)N(c4ccccc4)C(=O)C3N2Nc2ccccc2)cc(OC)c1OC (stereo not given),1.28
16,CC(=O)OCC1C2CC[C@H]3C(OCc4ccc(F)cc4C(F)(F)F)OC[C@]4(C)[C@H]3C2=C(CN4C(=O)OC(C)(C)C)[C@H](C)C1COC(C)=O (stereo not given in full),-0.329
17,COC(=O)[C@@]1(Cc2ccc(F)cc2)[C@H]2c3cc(C(=O)N4CCCC4)n(Cc4cc(F)cc5c4OCOC5)c3C[C@H]2CN1C(=O)c1ccccc1,-0.844
18,C[C@@H]1ON(c2ccccc2)[C@H](c2ccccc2)[C@H]1C(=O)O,0.221

row,Compound,z-score
1,C=CCC(OC(C)=O)[C@@H]1[C@@H](N(Cc2cc3ccccc3o2)C(=O)Cc2ccc(OC)cc2)c2cc(OCCCO)ccc2N1C(=O)c1ccc2ccccc2n1 (stereo not given in full),-0.536
2,COC(=O)[C@@]1(Cc2ccc(OC)cc2)[C@H]2c3cc(C(=O)N4CCCC4)n(Cc4c(CO)[nH]cc(C)c4=O)c3C[C@H]2CN1C(=O)c1ccccc1,-1.14
3,COc1ccc(NN2C(C(O)c3ccc(I)cc3)C=CC3C(=O)N(C4CCCCC4)C(=O)C32)cc1 (stereo not given),0.293
4,O=C1O[C@H](c2ccccc2)[C@H](c2ccccc2)N2[C@H]1[C@@H](C(=O)N1CCN(c3ncccn3)CC1)[C@]1(C(=O)Nc3ccc(C#CCCO)cc31)[C@H]2c1ccc(O)cc1,-0.057
5,CC1CC/C=C\[C@H]2OC34C=CCN(c5ccc(Cl)cc5)C(=O)[C@H]3N(CCCCCCO)C(=O)[C@]4(C)C2C(=O)O1 (stereo not given in full),0.104
6,O=C(NC1CC1)[C@@H]1c2ccccc2C(=O)N(Cc2cc(C(F)(F)F)cc(C(F)(F)F)c2)[C@H]1c1ccc(CO)cc1,-0.261
7,COc1ccc([Si](C)(C)[C@@H]2[C@@H](CC(=O)N3Cc4ccccc4C[C@H]3CO)O[C@]3(C(=O)N(Cc4ccc(N5CCOC5=O)cc4)c4ccccc43)[C@H]2C)cc1,-1.36
8,CN1C(=O)C2C(C1=O)C1C=C(CCCO)C2C(C2CC2)N1Cc1cccc(OC(F)(F)F)c1 (stereo not given),-0.511
9,[N-]=[N+]=Nc1ccccc1[C@@H]1OC(c2ccc(OCCCO)cc2)=N[C@]1(Cc1ccccc1)C(=O)NCCN1CCOCC1,-0.299
10,COC(=O)[C@@]1(Cc2ccccc2)N=C(c2ccc(OCCCO)cc2)O[C@H]1c1ccccc1CN=[N+]=[N-],12.9 (active)
11,Cc1ccc(N2C(=O)c3ccccc3[C@](C)(C(=O)NCCCN(C)C)[C@@H]2c2ccc(CO)cc2)nc1,0.055
12,CC(C)N1C(=O)C[C@@](C(=O)NCCN2CCOCC2)(c2ccc([N+](=O)[O-])cc2)[C@H]1c1ccc(CO)cc1,-0.286
13,CN(C)CCCNC(=O)[C@@]1(Cc2ccccc2I)c2ccccc2C(=O)N(C2CCCCC2)[C@H]1c1ccc(CO)cc1,-4.61
14,CC(C)N1C(=O)c2ccccc2[C@@H](C(=O)NCC(F)(F)F)[C@@H]1c1ccc(CO)cc1,0.655
15,CC(C)=C1C(=O)C(c2ccccc2)=C2CN3C(=O)N(CCc4ccccc4)C(=O)[C@]3(C)[C@H]21,1.15
16,COCCCNC(=O)[C@@]1(CCS(=O)(=O)c2ccccc2)COC(c2ccc(OCCCO)cc2)=N1,0.0749
17,O=C1C2C=CC(C(O)C3CCCCC3)N(n3cnnc3)C2C(=O)N1Cc1ccccc1 (stereo not given),-1.3
